NOMO-1 viab = STK33 inhibitor candidate reducing NOMO-1 cell viability. NOMO-1 AML viability, CellTiter-Glo luminescence, 72 h. inhibition, % (concentration not given with the values). actives 7.5% (n = 37,000); in the data active means inhibition above about 80%; inconclusive means no clear call, values can overlap the other calls
PD-1 reverse act = reversal of PD-1 mediated T-cell inhibition | activation, % (test concentration not listed) | primary human CD4 T cells, PD-L1 beads, CellTiter-Glo 96 h | 29,000 tested, under 10 active; call rule not given here
STK33 kin inh = human STK33 kinase inhibition. ADP-Glo luminescence, MBP substrate. inhibition, % at 12.5 µM. actives 0.44% (n = 27,000); in the data active means inhibition above about 20%; inconclusive means no clear call, values can overlap the other calls
Each line names hits and unclear results; the compound was inactive in the other large screens. Only a selection was taken, and hits are over-represented in it overall.

CCN(CC)C(=O)C1Sc2nnc(-c3ccccc3)n2NC1c1ccc(C)cc1 (stereo not given)	none
CC1(C)ONC(=O)N(c2ccccc2)C1=O	none (no result: STK33 kin inh)
CN1C2CCC1CC(NC(=O)Cc1ccccc1F)C2 (stereo not given)	none (no result: STK33 kin inh)
Cc1ccc(S(=O)(=O)Nc2ccc3c(c2)C(=O)N([C@@H](C)CO)C[C@@H](C)[C@@H](CN(C)Cc2ccc(Oc4ccccc4)cc2)O3)cc1	NOMO-1 viab 113 (no result: PD-1 reverse act, STK33 kin inh)
CC12CCC(=O)C=C1CCC1(C)C2(C)CCC2(C)C(C(=O)CO)CCC21C (stereo not given)	NOMO-1 viab 94
COC(=O)c1c(NC(=O)c2cc3ccccc3oc2=O)sc2c1C(C(=O)OC)CC2 (stereo not given)	none
C[C@@H]1CN([C@H](C)CO)C(=O)Cc2cc(NC(=O)Nc3ccc4c(c3)OCO4)ccc2O[C@H]1CN(C)Cc1ccc(-c2ccccc2)cc1	NOMO-1 viab 98
C[C@@H]1CN([C@@H](C)CO)C(=O)c2cc(NC(=O)Nc3ccc(C(F)(F)F)cc3)ccc2O[C@H]1CN(C)S(=O)(=O)c1ccc(Cl)cc1	NOMO-1 viab 93 (no result: STK33 kin inh)
Cc1ccc(S(=O)(=O)Nc2ccc3c(c2)CC(=O)N([C@H](C)CO)C[C@@H](C)[C@@H](CN(C)CC2CCCCC2)O3)cc1	NOMO-1 viab 97.0
CCC1=NC(C(F)(F)F)(C(F)(F)F)C2=C(CC(C)(C)CC2=O)N1Cc1ccccc1	none (no result: STK33 kin inh)
C=CC(C)(C)[C@@]12C[C@H]3C(=O)N[C@H]([C@@H](C)CC)C(=O)N3[C@@H]1Nc1ccccc12	none
CC(C)(C)c1cc(C(=O)CSc2nc3ccccc3[nH]2)cc(C(C)(C)C)c1O	NOMO-1 viab 101.7 (no result: PD-1 reverse act)
COc1ccc(NC(=O)C(=O)NCc2cccnc2)cc1OC	none
O=C(CSc1n[nH]c(-c2ccc(Cl)cc2)n1)Nc1cccc(C(F)(F)F)c1	none
C[C@H]1CN([C@@H](C)CO)C(=O)c2cccc(NC(=O)Nc3ccc(F)cc3)c2O[C@@H]1CN(C)CC1CCCCC1	NOMO-1 viab inconclusive (no result: STK33 kin inh)
C[C@H]1CN([C@@H](C)CO)C(=O)c2cc(NS(=O)(=O)c3ccc(F)cc3)ccc2O[C@@H]1CN(C)Cc1ccc(Oc2ccccc2)cc1	NOMO-1 viab 117 (no result: STK33 kin inh)
N#CSCC(=O)C12CC3CC(CC(C3)C1)C2	NOMO-1 viab 113 (no result: STK33 kin inh)
COc1cc2c(c(N)c1OC)C(=O)/C(=C/c1cc(C)c(O)c(C)c1)C2	NOMO-1 viab 97
O=S(=O)(NC(c1ccccc1)c1ccccc1)c1ccccc1	none (no result: STK33 kin inh)
COc1ccc(NC(=O)Nc2cccc3c2O[C@H](CN(C)C(=O)Nc2ccc(C(F)(F)F)cc2)[C@H](C)CN([C@H](C)CO)C3=O)cc1	none (no result: STK33 kin inh)
O=c1[nH]c(=S)[nH]c(O)c1C=Nc1cccc(O)c1	none (no result: STK33 kin inh)
Cc1cc(C)c(N=C(NN)N(C)C)cc1C	none
Cc1ccc(C)c(OCC(O)CN2CCN(CCO)CC2)c1 (stereo not given)	none
CCc1ccc(CN2CCN(Cc3ccc4c(c3)OCO4)CC2)cc1	none (no result: STK33 kin inh)
C[C@H](CO)N1C[C@H](C)[C@H](CN(C)Cc2ccc(Oc3ccccc3)cc2)Oc2ccc(NC(=O)CCC(F)(F)F)cc2C1=O	NOMO-1 viab 114 (no result: STK33 kin inh)
COc1cc(CCC(O)CC(O)CCc2ccc(O)c(O)c2)ccc1O (stereo not given)	none
Cc1cc(Cl)ccc1NC(=O)CSc1nnc(-c2cccs2)n1-c1ccccc1	none (no result: PD-1 reverse act)
C[C@H](CO)N1C[C@H](C)[C@H](CN(C)Cc2ccc(C(F)(F)F)cc2)Oc2ccc(NC(=O)Nc3ccc(C(F)(F)F)cc3)cc2CC1=O	NOMO-1 viab 129
C[C@@H]1CN([C@H](C)CO)C(=O)c2cccc(NC(=O)Nc3ccc(F)cc3)c2O[C@H]1CN(C)Cc1ccc(Cl)c(Cl)c1	NOMO-1 viab 96 (no result: STK33 kin inh)
COc1ccccc1-c1cc(-c2ccccc2)nc(SCC(N)=O)c1C#N	none (no result: PD-1 reverse act)
COc1cc(OC)c(OC)cc1CN1CCN(Cc2ccccn2)CC1	none
C[C@H]1CN([C@@H](C)CO)C(=O)c2cccc(NC(=O)NC3CCCCC3)c2O[C@H]1CN(C)S(=O)(=O)c1ccc(Cl)cc1	NOMO-1 viab 98 (no result: STK33 kin inh)
CCOC(=O)c1cc(-c2ccccc2)sc1NC(=S)Nc1cnn(CC)c1C(N)=O	none
CNc1ccccc1C(=O)N1CCc2c([nH]c3ccccc23)C1=O	NOMO-1 viab 95.0 (no result: PD-1 reverse act)
COc1cccc(C(=O)COc2cccc(NC(=O)c3ccc(Cl)c(Cl)c3)c2)c1	none (no result: PD-1 reverse act)
C[C@@H]1CN([C@@H](C)CO)C(=O)c2cc(NC(=O)Nc3ccccc3)ccc2O[C@@H]1CN(C)C(=O)Nc1cccc2ccccc12	none (no result: STK33 kin inh)
C[C@H](CO)N1C[C@H](C)[C@H](CN(C)S(=O)(=O)c2ccc(Cl)cc2)Oc2ccc(NC(=O)Nc3ccccc3)cc2CC1=O	NOMO-1 viab 111 (no result: PD-1 reverse act, STK33 kin inh)
N#Cc1cccc(C#N)c1Oc1ccc(S(=O)(=O)NCc2ccco2)cc1	none (no result: STK33 kin inh)
CS(=O)(=O)N(CC(=O)Nc1ccc(Br)c(Cl)c1)c1ccc(F)c(Cl)c1	none
O=C(COc1ccccc1[N+](=O)[O-])Nc1ccc(N2CCN(C(=O)c3ccco3)CC2)cc1	none
CC1CC(=O)C2=C(C1)C(Cl)C(O)C1(O)C2C(=O)c2cccc(O)c2C1O (stereo not given)	NOMO-1 viab 101.3
C[C@H]1CN([C@@H](C)CO)C(=O)c2cc(NC(=O)Nc3ccc4c(c3)OCO4)ccc2O[C@@H]1CN(C)Cc1ccc(Cl)c(Cl)c1	none

Screening results (PubChem BioAssay)
